# Rows were chosen to be rich in hits. Some 0.77% of all compounds tested hit in one or more screens of this group.
# RecA intein inh = inhibitors of M. tuberculosis RecA intein splicing; cell-free RecA intein splicing, fluorescence; inhibition, % (no concentration beside the values); hit rate 0.75% among 290,000; in the data active = inhibition above about 30%
# RmlCD inh 1536 = M. tuberculosis RmlC/RmlD inhibition; RmlC+RmlD coupled enzyme assay, percent inhibition; primary screen in compound mixtures; inhibition, % at 3.6 µM; hit rate 0.03% among 160,000; in the data active = inhibition mostly above about 34%, no sharp cut-off
# Target sequence (P9WH09 whole entry, looked up): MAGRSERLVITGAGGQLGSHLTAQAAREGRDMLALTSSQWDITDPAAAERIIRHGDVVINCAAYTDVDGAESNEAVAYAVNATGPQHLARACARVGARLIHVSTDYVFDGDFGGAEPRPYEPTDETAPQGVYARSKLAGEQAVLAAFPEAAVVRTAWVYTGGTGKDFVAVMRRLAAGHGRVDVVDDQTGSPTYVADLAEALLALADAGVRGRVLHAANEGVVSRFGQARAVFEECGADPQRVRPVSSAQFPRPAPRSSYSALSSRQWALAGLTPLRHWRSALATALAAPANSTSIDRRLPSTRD
# Target sequence (P9WH11 whole entry, looked up): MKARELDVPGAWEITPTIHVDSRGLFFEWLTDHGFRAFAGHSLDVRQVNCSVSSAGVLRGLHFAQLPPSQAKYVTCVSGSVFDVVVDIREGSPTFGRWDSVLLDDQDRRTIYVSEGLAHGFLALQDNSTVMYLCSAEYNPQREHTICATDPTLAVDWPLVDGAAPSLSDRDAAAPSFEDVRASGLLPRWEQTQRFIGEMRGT
# GFP chromo cs = counter-screen: blocks GFP chromophore formation; EC50, µM; hit rate 83% among 2,100; cell-free GFP chromophore formation, fluorescence; shares compounds with RecA intein inh; AID 434968; call rule not given here
# Numbers stand for hits; n = inactive; x = no result given.
SMILES,RecA intein inh,RmlCD inh 1536,GFP chromo cs
COc1ccc(C)cc1NS(=O)(=O)c1ccc2c(c1)CCN2C(C)=O,n,x,x
O=C(O)CN1C(=O)/C(=C\c2cccc(OCc3ccccc3)c2)SC1=S,n,x,x
CSC1=C(C#N)C(C)CC(=O)N1 (stereo not given),n,x,x
COc1ccc(NC(=O)COc2ccccc2C)cc1S(=O)(=O)N1CCCCC1,n,x,x
O=S(=O)(CCSc1nc2ccccc2s1)c1nc2ccccc2s1,78,n,3.6
O=C(CSc1nc2ccccc2nc1SCC(=O)N1CCOCC1)N1CCOCC1,32,n,n
Cc1nc(N)ncc1C(=O)Nc1ccccc1,n,n,x
CCCc1cc(=O)n2[nH]c(-c3ccccc3)cc2n1,n,n,x
Cc1[nH][nH]c(=O)c1C(c1ccc(F)cc1)c1c(C)[nH][nH]c1=O,98,x,0.62
O=P(Cc1cccc[n+]1[O-])(c1ccccc1)c1ccccc1,n,x,x
O=S(=O)(NCC(c1ccco1)N1CCc2ccccc21)c1ccccc1 (stereo not given),n,x,x
CCCCNC(=O)CN(C1CCCCC1)S(C)(=O)=O,n,x,x
C/C(CC(=O)Nc1cccnc1)=N\NC(=O)c1ccc([N+](=O)[O-])c(Cl)c1,61,x,35
Cc1c(C(c2cccc(O)c2)c2c(C)n(C)n(-c3ccccc3)c2=O)c(=O)n(-c2ccccc2)n1C,n,n,x
COC(=O)c1ccc(C(c2c(C)[nH][nH]c2=O)c2c(C)[nH][nH]c2=O)cc1,95,x,1.4
Cc1[nH][nH]c(=O)c1C=NCc1ccc(Cl)cc1,n,n,x
CCn1c(C)nc2cc(-c3nnc(-c4c(-c5ccccc5)noc4C)o3)ccc21,n,n,x
CCCOC(=O)c1ccc(NC(=O)Oc2ccccc2)cc1,n,n,x
Cc1ccc(S(=O)(=O)NC(=O)c2ccc(F)cc2)c(C)c1,n,x,x
CCOC(=O)c1cccc(NC(=O)Cn2cc3c(n2)CCC(C)C3)c1 (stereo not given),n,x,x
CC(C)CCNC(=O)c1c(N)n(Cc2ccc3c(c2)OCO3)c2nc3ccccc3nc12,n,x,x
COc1ccc(OC)c2[nH]c(C(=O)O)cc12,n,x,x
CC(C)C[C@H](NC(=O)c1cc2cc(Cl)ccc2n1C)C(=O)N1CCC(C(=O)O)CC1,n,x,x
O=C(CCl)Nc1c(C(=O)Nc2ccc3c(c2)OCCO3)oc2ccccc12,31,x,3.6
COCCNC(=O)C(c1ccc(O)cc1)N(Cc1ccco1)C(=O)CCC(=O)Nc1nccs1 (stereo not given),n,n,x
SMILES,RecA intein inh,RmlCD inh 1536,GFP chromo cs
CCOc1ccc(N2C(=O)/C(=C\c3ccc(OC)c(O)c3)S(=O)(=O)C2c2cccc([N+](=O)[O-])c2)cc1 (stereo not given),82,n,14
Cc1ccc(C(=O)COC(=O)c2ccco2)cc1C,n,x,x
COCCN(C(=O)CNC(=O)c1ccco1)C(C(=O)NC1CCCCC1)c1cccnc1 (stereo not given),n,x,x
c1cc(CNCC2CCCO2)ccn1 (stereo not given),n,n,x
CC(=O)C1=C(O)C(=O)N(c2ccc(O)cc2)C1c1cccc([N+](=O)[O-])c1 (stereo not given),n,x,x
O=C(Nc1ccccc1O)c1ccc2c(c1)C(=O)N(N1C(=O)c3ccccc3C1=O)C2=O,n,x,x
Cc1nc(SCC(=O)O)c(C#N)c2c1CCCC2,n,n,x
Cc1ccc(C2NC(=O)NC(O)(C(F)(F)F)C2C(=O)c2ccccc2)o1 (stereo not given),n,n,x
COCC(=O)Nc1c(C(=O)Nc2ccc3c(c2)OCO3)oc2ccccc12,n,x,x
O=P(O)(O)c1cc(-c2ccccc2)oc1-c1ccccc1,n,n,x
O=C1C=C(Nc2ccccc2O)c2ccccc2C1=O,95,n,n
COc1ccccc1NC(=O)c1cnc(SCC(=O)NCC2CCCO2)n(C)c1=O (stereo not given),45,x,n
O=C(O)CCN1C(=O)/C(=C\c2cccc(OCC(=O)Nc3ccc(Cl)cc3)c2)SC1=S,n,n,x
Clc1nc2ccccc2cc1-c1nnn(-c2ccccc2Br)n1,n,x,x
CCOC(=O)C1=C(C)N(c2ccc(OC)cc2)C(=O)/C1=C\c1ccc(O)c(OCC)c1,n,x,x
Cc1[nH][nH]c(=O)c1C(c1ccc(Cl)cc1)c1c(C)[nH][nH]c1=O,98,x,1.3
CCCCn1[nH]c(-c2ccccc2)cc1=O,97,n,2.8
O=C(c1c[nH]c(C(=O)C(Cl)(Cl)Cl)c1)c1ccccc1Cl,32,n,25
Cc1ccc(/C=C2/SC(=S)N(CCCC(=O)Nc3ccc(O)cc3)C2=O)cc1,n,x,x
Cc1cccc(N2C(=O)C(Cl)=C(N3CCOCC3)C2=O)c1,87,n,4.5
CCOc1ccc(N2C(=O)/C(=C\c3ccc(O)c(OC)c3)S(=O)(=O)C2c2cccc([N+](=O)[O-])c2)cc1 (stereo not given),88,n,2.5
O=C1C=C(NCc2ccccc2)c2ccccc2C1=O,92,n,0.86
O=C1C(Cl)=C(N2CCOCC2)C(=O)N1c1cccc(Cl)c1,84,n,2.8
COc1ccccc1C(=O)Nc1ccc2c(C)cc(=O)oc2c1,n,x,x
Cc1ccccc1OCC(=O)Nc1ccccc1N1CCCCC1,32,x,n

# High-throughput results as filed in PubChem.
